Assay results taken from PubChem BioAssay AID1159580 (chemical genetic matrix, 2015).
The whole screen tested about 5,500 compounds, of which about 2,000 (36%) were called active. Not shown: some 18% with an inconclusive outcome. This is one part of the list. Values without a mark were called inactive. Cut-off read from the data, not from the text of the source: active = normalized growth mostly below about 0.91 (no sharp cut-off); inconclusive = no clear call, values can overlap the other calls; inactive = mostly above about 0.92.

Assay: chemical genetic growth profiling, strain panel (AID 1159580);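 note: tested at 20 µM; growth read once vehicle control cultures reached saturation at 30 °C; 1 = growth at the plate median or of vehicle wells; lower values mean less growth of the strain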
Conditions: growth OD

Which results are given for `CC(=O)O[C@]1(C(C)=O)CCC2C3C[C@H](C)C4=CC(=O)CC[C@]4(C)C3CC[C@@]21C` (stereo partly drawn)?
normalized growth (S. cerevisiae deletion strains, locus YJR075W, strain HOC1, stronger effect = lower value): 0.99; normalized growth (S. cerevisiae deletion strains, locus YKL009W, strain mrt4, stronger effect = lower value): 0.973; normalized growth (S. cerevisiae deletion strains, locus YKL068W, stronger effect = lower value): 0.971; normalized growth (S. cerevisiae deletion strains, locus YKL085W, strain MDH1 (second series), stronger effect = lower value): 0.977; normalized growth (S. cerevisiae deletion strains, locus YKL085W, strain MDH1, stronger effect = lower value): 0.977; normalized growth (S. cerevisiae deletion strains, locus YKL160W, strain elf1, stronger effect = lower value): 0.911; normalized growth (S. cerevisiae deletion strains, locus YKL190W, strain CNB1, stronger effect = lower value): 0.989; normalized growth (S. cerevisiae deletion strains, locus YKR001C, strain vps1, stronger effect = lower value): 0.956; normalized growth (S. cerevisiae deletion strains, locus YKR026C, strain gcn3, stronger effect = lower value): 0.981; normalized growth (S. cerevisiae deletion strains, locus YKR091W, strain srl3, stronger effect = lower value): 0.959; normalized growth (S. cerevisiae deletion strains, locus YLL001W, strain dnm1, stronger effect = lower value): 0.894 (active); normalized growth (S. cerevisiae deletion strains, locus YLL026W, stronger effect = lower value): 0.976; normalized growth (S. cerevisiae deletion strains, locus YLL041C, strain sdh2, stronger effect = lower value): 0.968; normalized growth (S. cerevisiae deletion strains, locus YLR027C, strain aat2, stronger effect = lower value): 0.976; normalized growth (S. cerevisiae deletion strains, locus YLR039C, strain RIC1, stronger effect = lower value): 1.05; normalized growth (S. cerevisiae deletion strains, locus YLR058C, strain SHM2, stronger effect = lower value): 0.979; normalized growth (S. cerevisiae deletion strains, locus YLR102C, strain apc9, stronger effect = lower value): 0.989; normalized growth (S. cerevisiae deletion strains, locus YLR113W, strain HOG1, stronger effect = lower value): 0.965; normalized growth (S. cerevisiae deletion strains, locus YLR221C, strain rsa3, stronger effect = lower value): 0.9 (active); normalized growth (S. cerevisiae deletion strains, locus YLR258W, strain gsy2, stronger effect = lower value): 0.949; normalized growth (S. cerevisiae deletion strains, locus YLR262C, strain YPT6 (second series), stronger effect = lower value): 0.815 (active); normalized growth (S. cerevisiae deletion strains, locus YLR262C, strain YPT6, stronger effect = lower value): 0.957; normalized growth (S. cerevisiae deletion strains, locus YLR268W, strain sec22, stronger effect = lower value): 0.977; normalized growth (S. cerevisiae deletion strains, locus YLR320W, strain mms22, stronger effect = lower value): 0.875 (active); normalized growth (S. cerevisiae deletion strains, locus YLR330W, strain CHS5, stronger effect = lower value): 0.988; normalized growth (S. cerevisiae deletion strains, locus YLR342W, strain FKS1 (second series), stronger effect = lower value): 0.984; normalized growth (S. cerevisiae deletion strains, locus YLR342W, strain FKS1, stronger effect = lower value): 0.948; normalized growth (S. cerevisiae deletion strains, locus YLR357W, strain rsc2, stronger effect = lower value): 0.939; normalized growth (S. cerevisiae deletion strains, locus YLR370C, strain arc18, stronger effect = lower value): 0.925; normalized growth (S. cerevisiae deletion strains, locus YLR371W, strain rom2, stronger effect = lower value): 0.985; normalized growth (S. cerevisiae deletion strains, locus YLR384C, strain iki3, stronger effect = lower value): 0.977; normalized growth (S. cerevisiae deletion strains, locus YLR418C, strain cdc73, stronger effect = lower value): 0.829 (active); normalized growth (S. cerevisiae deletion strains, locus YML016C, strain PPZ1, stronger effect = lower value): 0.996; normalized growth (S. cerevisiae deletion strains, locus YML032C, strain rad52, stronger effect = lower value): 0.984; normalized growth (S. cerevisiae deletion strains, locus YML120C, strain ndi1, stronger effect = lower value): 0.916; normalized growth (S. cerevisiae deletion strains, locus YML124C, strain tub3, stronger effect = lower value): 0.986; normalized growth (S. cerevisiae deletion strains, locus YMR058W, strain fet3, stronger effect = lower value): 0.968; normalized growth (S. cerevisiae deletion strains, locus YMR078C, strain ctf18, stronger effect = lower value): 0.97; normalized growth (S. cerevisiae deletion strains, locus YMR125W, strain sto1, stronger effect = lower value): 0.947; normalized growth (S. cerevisiae deletion strains, locus YMR129W, stronger effect = lower value): 0.972; normalized growth (S. cerevisiae deletion strains, locus YMR205C, strain PFK2, stronger effect = lower value): 0.906; normalized growth (S. cerevisiae deletion strains, locus YMR223W, strain ubp8, stronger effect = lower value): 0.917; normalized growth (S. cerevisiae deletion strains, locus YMR231W, strain pep5, stronger effect = lower value): 0.978; normalized growth (S. cerevisiae deletion strains, locus YMR263W, strain SAP30, stronger effect = lower value): 0.989; normalized growth (S. cerevisiae deletion strains, locus YMR307W, strain GAS1, stronger effect = lower value): 0.992; normalized growth (S. cerevisiae deletion strains, locus YNL067W, strain RPL9B, stronger effect = lower value): 0.993; normalized growth (S. cerevisiae deletion strains, locus YNL071W, strain lat1, stronger effect = lower value): 0.876 (active); normalized growth (S. cerevisiae deletion strains, locus YNL153C, strain GIM3, stronger effect = lower value): 0.983; normalized growth (S. cerevisiae deletion strains, locus YNL183C, strain NPR1, stronger effect = lower value): 0.951; normalized growth (S. cerevisiae deletion strains, locus YNL209W, strain ssb2, stronger effect = lower value): 0.958; normalized growth (S. cerevisiae deletion strains, locus YNL233W, strain BNI4, stronger effect = lower value): 0.989; normalized growth (S. cerevisiae deletion strains, locus YNL248C, strain rpa49, stronger effect = lower value): 0.955; normalized growth (S. cerevisiae deletion strains, locus YNL250W, strain rad50, stronger effect = lower value): 0.986; normalized growth (S. cerevisiae deletion strains, locus YNL271C, strain bni1, stronger effect = lower value): 0.969; normalized growth (S. cerevisiae deletion strains, locus YNL298W, strain CLA4, stronger effect = lower value): 0.953; normalized growth (S. cerevisiae deletion strains, locus YNL307C, strain MCK1, stronger effect = lower value): 0.914; normalized growth (S. cerevisiae deletion strains, locus YNL322C, strain KRE1 (second series), stronger effect = lower value): 0.962; normalized growth (S. cerevisiae deletion strains, locus YNR049C, strain mso1, stronger effect = lower value): 0.974; normalized growth (S. cerevisiae deletion strains, locus YNR052C, strain pop2, stronger effect = lower value): 0.994; normalized growth (S. cerevisiae deletion strains, locus YOL012C, strain htz1): 1.07; normalized growth (S. cerevisiae deletion strains, locus YOL147C, strain pex11, stronger effect = lower value): 0.983; normalized growth (S. cerevisiae deletion strains, locus YOR001W, strain rrp6, stronger effect = lower value): 1.01; normalized growth (S. cerevisiae deletion strains, locus YOR061W, strain CKA2, stronger effect = lower value): 0.987; normalized growth (S. cerevisiae deletion strains, locus YOR069W, strain VPS5, stronger effect = lower value): 0.984; normalized growth (S. cerevisiae deletion strains, locus YOR070C, strain gyp1, stronger effect = lower value): 0.967; normalized growth (S. cerevisiae deletion strains, locus YOR080W, strain dia2, stronger effect = lower value): 0.97; normalized growth (S. cerevisiae deletion strains, locus YOR083W, strain WHI5, stronger effect = lower value): 0.927; normalized growth (S. cerevisiae deletion strains, locus YOR106W, strain vam3, stronger effect = lower value): 0.95; normalized growth (S. cerevisiae deletion strains, locus YOR136W, strain idh2, stronger effect = lower value): 1; normalized growth (S. cerevisiae deletion strains, locus YOR144C, strain elg1, stronger effect = lower value): 0.997; normalized growth (S. cerevisiae deletion strains, locus YOR184W, strain ser1, stronger effect = lower value): 0.875; normalized growth (S. cerevisiae deletion strains, locus YOR231W, strain MKK1, stronger effect = lower value): 0.998; normalized growth (S. cerevisiae deletion strains, locus YOR265W, strain rbl2, stronger effect = lower value): 0.986; normalized growth (S. cerevisiae deletion strains, locus YOR270C, strain vph1, stronger effect = lower value): 0.867; normalized growth (S. cerevisiae deletion strains, locus YOR290C, strain snf2, stronger effect = lower value): 0.873; normalized growth (S. cerevisiae deletion strains, locus YOR316C, strain cot1, stronger effect = lower value): 0.986; normalized growth (S. cerevisiae deletion strains, locus YPL051W, strain arl3, stronger effect = lower value): 0.937; normalized growth (S. cerevisiae deletion strains, locus YPL055C, strain LGE1, stronger effect = lower value): 0.963; normalized growth (S. cerevisiae deletion strains, locus YPL078C, strain atp4, stronger effect = lower value): 0.939; normalized growth (S. cerevisiae deletion strains, locus YPL106C, strain sse1, stronger effect = lower value): 0.991; normalized growth (S. cerevisiae deletion strains, locus YPL240C, strain hsp82, stronger effect = lower value): 0.967; normalized growth (S. cerevisiae deletion strains, locus YPL256C, strain CLN2, stronger effect = lower value): 1; normalized growth (S. cerevisiae deletion strains, locus YPR119W, strain clb2, stronger effect = lower value): 0.986; normalized growth (S. cerevisiae deletion strains, locus YPR141C, strain kar3, stronger effect = lower value): 0.954; normalized growth (S. cerevisiae deletion strains, locus YPR163C, strain tif3, stronger effect = lower value): 0.982; normalized growth (S. cerevisiae deletion strains, locus YPR167C, strain met16, stronger effect = lower value): 0.982; normalized growth (S. cerevisiae deletion strains, strain wtn01, stronger effect = lower value): 0.955; normalized growth (S. cerevisiae strains, strain wild type, stronger effect = lower value): 0.991
